# Test results reported in the supplement of paper PMC10849652.
# The full data set covers some 7,900 targets. This sample favours those with a hit. About 0.6% of all pairs of compound and target were hits. Unmarked numbers belong to inactive results.
# Compound: CC1=C(C2=C(C=C1)C(=O)C3=CC=CC=C3N2CCCN)C
# Assay: log2 fold change, soluble protein after heating vs DMSO (PISA); higher = thermal stabilisation; K562 cells, 10 uM, 30 min; active = over 0.2 and 3.5 SD of the protein, either way, in both replicates (recomputed)
# Outline: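 K562 cells at 2×10^6 cells/mL were given 10 μM compound for 30 min. Aliquots then went through 3 min of heating across 48°C-58°C, were pooled, and were extracted in PBS with 0.5% NP-40 at 4°C, and the supernatant after 21,000xg for 90 min was quantified by TMTpro 16plex LC-MS/MS with channel sums equalised. Thermal stability relative to control samples, from duplicates, is given as log2 fold change.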
# Sequence of UniProt P30291 (P30291 whole entry, looked up): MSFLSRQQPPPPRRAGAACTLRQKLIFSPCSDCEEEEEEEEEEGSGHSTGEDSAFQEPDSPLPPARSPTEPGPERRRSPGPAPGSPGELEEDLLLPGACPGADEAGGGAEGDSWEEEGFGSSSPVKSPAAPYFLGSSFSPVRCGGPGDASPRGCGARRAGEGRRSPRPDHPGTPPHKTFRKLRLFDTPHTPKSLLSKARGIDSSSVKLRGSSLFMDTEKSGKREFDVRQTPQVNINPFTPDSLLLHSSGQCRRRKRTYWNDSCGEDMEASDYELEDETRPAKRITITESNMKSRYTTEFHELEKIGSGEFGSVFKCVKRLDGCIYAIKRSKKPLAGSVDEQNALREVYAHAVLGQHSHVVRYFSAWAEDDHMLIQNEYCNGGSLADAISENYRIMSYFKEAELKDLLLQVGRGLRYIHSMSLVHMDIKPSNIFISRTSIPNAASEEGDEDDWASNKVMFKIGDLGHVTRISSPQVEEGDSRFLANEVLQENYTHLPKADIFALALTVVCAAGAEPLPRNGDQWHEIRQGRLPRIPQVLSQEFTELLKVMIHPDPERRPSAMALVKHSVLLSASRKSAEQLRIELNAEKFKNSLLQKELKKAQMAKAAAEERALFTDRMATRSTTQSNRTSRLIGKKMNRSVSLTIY
# Sequence of UniProt Q93009 (Q93009 whole entry, looked up): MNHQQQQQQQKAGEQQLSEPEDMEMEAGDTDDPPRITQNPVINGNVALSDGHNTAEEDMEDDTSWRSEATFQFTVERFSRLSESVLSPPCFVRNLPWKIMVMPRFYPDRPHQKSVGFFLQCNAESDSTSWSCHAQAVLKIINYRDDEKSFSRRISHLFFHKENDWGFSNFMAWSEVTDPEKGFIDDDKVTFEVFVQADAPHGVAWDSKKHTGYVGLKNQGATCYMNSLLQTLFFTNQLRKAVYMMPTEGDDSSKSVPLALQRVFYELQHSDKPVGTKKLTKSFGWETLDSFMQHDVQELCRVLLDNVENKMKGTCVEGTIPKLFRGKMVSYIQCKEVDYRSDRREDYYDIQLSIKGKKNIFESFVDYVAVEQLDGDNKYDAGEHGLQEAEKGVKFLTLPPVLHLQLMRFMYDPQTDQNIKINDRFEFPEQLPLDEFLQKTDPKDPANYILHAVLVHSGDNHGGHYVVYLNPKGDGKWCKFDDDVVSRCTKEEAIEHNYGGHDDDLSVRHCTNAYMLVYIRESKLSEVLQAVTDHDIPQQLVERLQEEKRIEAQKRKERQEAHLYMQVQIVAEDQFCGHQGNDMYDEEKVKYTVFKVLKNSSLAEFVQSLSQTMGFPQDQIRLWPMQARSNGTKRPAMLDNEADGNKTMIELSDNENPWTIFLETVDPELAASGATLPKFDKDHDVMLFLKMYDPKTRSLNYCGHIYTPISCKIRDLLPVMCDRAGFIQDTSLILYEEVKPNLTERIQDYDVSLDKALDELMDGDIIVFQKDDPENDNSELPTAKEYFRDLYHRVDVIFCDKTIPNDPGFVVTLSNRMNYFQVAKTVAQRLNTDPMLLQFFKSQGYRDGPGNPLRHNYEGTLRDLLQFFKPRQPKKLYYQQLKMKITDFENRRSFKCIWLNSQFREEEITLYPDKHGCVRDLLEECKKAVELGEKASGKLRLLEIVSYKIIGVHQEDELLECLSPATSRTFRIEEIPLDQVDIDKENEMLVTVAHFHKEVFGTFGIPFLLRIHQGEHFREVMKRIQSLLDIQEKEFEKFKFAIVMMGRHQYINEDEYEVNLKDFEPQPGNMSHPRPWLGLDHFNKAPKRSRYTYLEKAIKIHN
# Sequence of UniProt Q9UID3 (Q9UID3 whole entry, looked up): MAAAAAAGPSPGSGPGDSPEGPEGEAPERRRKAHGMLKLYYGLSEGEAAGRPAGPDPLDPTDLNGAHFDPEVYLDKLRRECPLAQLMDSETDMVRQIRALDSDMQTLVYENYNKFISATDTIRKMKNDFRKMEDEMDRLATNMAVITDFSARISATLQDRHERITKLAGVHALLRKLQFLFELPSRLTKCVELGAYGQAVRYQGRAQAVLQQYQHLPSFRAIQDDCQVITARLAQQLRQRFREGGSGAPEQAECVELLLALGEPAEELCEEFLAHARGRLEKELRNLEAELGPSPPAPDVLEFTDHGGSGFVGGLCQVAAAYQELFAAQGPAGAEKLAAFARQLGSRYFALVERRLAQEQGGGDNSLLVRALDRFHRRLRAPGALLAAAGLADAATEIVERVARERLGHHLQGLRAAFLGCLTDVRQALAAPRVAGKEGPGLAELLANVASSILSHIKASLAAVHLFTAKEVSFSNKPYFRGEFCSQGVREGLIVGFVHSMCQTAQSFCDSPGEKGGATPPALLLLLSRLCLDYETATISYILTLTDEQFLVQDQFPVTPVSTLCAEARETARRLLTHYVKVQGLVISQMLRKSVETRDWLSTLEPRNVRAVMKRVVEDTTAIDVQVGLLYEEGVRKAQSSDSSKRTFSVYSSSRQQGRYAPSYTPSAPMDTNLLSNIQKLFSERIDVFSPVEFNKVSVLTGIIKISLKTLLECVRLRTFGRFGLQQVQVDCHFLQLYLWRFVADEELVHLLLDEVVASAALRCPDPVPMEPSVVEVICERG
# Sequence of UniProt Q14157 (Q14157 whole entry, looked up): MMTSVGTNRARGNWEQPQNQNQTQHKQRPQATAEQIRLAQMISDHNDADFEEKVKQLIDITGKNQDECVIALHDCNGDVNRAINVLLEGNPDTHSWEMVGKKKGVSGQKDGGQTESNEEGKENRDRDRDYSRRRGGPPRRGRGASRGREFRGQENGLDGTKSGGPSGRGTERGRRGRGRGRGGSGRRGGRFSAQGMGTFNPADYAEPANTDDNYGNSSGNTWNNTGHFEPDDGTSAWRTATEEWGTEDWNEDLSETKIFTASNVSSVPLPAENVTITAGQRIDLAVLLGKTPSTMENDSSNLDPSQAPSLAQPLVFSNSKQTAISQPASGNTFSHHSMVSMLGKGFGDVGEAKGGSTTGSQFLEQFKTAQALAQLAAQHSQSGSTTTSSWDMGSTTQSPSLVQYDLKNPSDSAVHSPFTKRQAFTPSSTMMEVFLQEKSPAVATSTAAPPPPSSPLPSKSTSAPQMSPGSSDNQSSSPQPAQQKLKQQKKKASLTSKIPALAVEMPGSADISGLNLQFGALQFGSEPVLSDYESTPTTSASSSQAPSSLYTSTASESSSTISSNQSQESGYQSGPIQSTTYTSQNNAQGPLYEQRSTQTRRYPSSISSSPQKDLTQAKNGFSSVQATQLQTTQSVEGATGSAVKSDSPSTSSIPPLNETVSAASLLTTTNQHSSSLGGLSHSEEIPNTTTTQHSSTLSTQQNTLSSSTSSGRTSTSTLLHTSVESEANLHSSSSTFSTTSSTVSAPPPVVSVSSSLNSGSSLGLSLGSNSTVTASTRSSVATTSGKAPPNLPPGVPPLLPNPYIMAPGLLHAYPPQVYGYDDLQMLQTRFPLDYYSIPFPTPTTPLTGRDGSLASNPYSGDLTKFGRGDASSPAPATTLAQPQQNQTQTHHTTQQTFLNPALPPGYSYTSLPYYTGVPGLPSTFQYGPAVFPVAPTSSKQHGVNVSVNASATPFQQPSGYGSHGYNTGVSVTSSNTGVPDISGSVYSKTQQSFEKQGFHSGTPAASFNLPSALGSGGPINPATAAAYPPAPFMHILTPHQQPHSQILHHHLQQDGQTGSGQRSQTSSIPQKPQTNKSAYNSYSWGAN
# Sequence of UniProt Q5BJH2 (Q5BJH2 whole entry, looked up): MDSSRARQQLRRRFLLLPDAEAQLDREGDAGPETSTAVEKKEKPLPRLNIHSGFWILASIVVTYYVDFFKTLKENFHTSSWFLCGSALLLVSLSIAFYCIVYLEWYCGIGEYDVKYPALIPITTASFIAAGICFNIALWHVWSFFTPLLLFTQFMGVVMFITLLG
# Sequence of UniProt Q9UL33 (Q9UL33 whole entry, looked up): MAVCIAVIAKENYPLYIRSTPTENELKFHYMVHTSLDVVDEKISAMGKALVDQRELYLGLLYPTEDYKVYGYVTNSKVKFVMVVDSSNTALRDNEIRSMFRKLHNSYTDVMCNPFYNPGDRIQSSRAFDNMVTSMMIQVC
# Sequence of UniProt Q9NV66 (Q9NV66 whole entry, looked up): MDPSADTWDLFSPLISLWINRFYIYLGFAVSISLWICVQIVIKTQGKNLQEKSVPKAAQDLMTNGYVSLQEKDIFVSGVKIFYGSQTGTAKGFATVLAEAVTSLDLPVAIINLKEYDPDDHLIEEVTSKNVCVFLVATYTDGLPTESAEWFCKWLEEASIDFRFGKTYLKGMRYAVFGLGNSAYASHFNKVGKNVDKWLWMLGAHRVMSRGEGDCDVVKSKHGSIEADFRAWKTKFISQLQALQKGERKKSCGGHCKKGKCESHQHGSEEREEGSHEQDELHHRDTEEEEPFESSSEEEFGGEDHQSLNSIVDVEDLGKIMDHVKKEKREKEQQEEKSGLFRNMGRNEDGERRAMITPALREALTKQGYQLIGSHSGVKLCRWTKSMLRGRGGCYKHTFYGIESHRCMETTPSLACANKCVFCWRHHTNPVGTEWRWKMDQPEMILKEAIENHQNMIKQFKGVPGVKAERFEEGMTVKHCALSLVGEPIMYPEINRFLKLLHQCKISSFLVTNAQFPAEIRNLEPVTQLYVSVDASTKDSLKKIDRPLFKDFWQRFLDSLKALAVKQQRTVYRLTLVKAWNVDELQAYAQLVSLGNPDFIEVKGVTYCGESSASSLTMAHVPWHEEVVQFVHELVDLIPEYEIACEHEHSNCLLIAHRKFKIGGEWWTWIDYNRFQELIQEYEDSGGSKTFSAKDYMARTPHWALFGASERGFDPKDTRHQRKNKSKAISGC
# Sequence of UniProt Q9P0T7 (Q9P0T7 whole entry, looked up): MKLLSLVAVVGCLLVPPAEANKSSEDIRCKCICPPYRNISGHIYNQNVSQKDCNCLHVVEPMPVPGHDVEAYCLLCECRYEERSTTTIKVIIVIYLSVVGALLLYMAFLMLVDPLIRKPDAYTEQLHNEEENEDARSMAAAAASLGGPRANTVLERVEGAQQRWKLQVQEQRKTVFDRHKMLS
# Sequence of UniProt Q86SZ2 (Q86SZ2 whole entry, looked up): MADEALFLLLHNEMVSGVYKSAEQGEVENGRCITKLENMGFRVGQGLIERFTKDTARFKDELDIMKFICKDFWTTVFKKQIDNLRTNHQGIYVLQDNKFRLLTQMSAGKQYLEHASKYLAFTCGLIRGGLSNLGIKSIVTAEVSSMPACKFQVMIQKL
row,Target,log2 fold change
1,TMEM223 (UniProt A0PJW6),0.042
2,USP25 isoform 3 (UniProt Q9UHP3),0.002
3,VPS41 (UniProt P49754),0.063
4,WDR47 (UniProt O94967),0.015
5,TMEM128 (UniProt Q5BJH2),0
6,WDR41 (UniProt Q9HAD4),-0.001
7,TMEM9 (UniProt Q9P0T7),-0.013
8,VPS51 (UniProt Q9UID3),0.105
9,TYW1 (UniProt Q9NV66),0.051
10,TUBAL3 (UniProt A6NHL2),-0.094
11,TOM1L1 (UniProt O75674),-0.019
12,TPR (UniProt P12270),-0.122
13,TP53BP1 isoform 2 (UniProt Q12888),-0.337 (active)
14,TRAPPC2L (UniProt Q9UL33),0.014
15,U2AF1 isoform 2 (UniProt Q01081),0.169
16,TMEM9B (UniProt Q9NQ34),0.038
17,VPS37A (UniProt Q8NEZ2),-0.066
18,WEE1 (UniProt P30291),0.263
19,TNFAIP8 isoform 4 (UniProt O95379),-0.037

row,Target,log2 fold change
1,UBAP2L isoform 5 (UniProt Q14157),0.068
2,WDR43 (UniProt Q15061),0.222 (active)
3,UFD1 isoform 1 (UniProt Q92890),0
4,TRAPPC6B (UniProt Q86SZ2),0.004
5,UCHL5 isoform 3 (UniProt Q9Y5K5),0.028
6,XPOT (UniProt O43592),0.033
7,TMEM208 (UniProt Q9BTX3),0.081
8,UFM1 (UniProt P61960),0.133
9,UQCR10 (UniProt Q9UDW1),0.057
10,USP7 (UniProt Q93009),0.17
11,WDR46 (UniProt O15213),-0.382
12,TTI2 (UniProt Q6NXR4),0.033
13,XPO1 (UniProt O14980),-0.011
14,TRMT10A (UniProt Q8TBZ6),0.066
15,TMEM87B (UniProt Q96K49),0.029
16,VPS13B (UniProt Q7Z7G8),0.015
17,VPS33A (UniProt Q96AX1),0.005
18,VWA3B isoform 6 (UniProt Q502W6),0.089
